Only some compounds are listed: those with a hit (about 11% of all), similar ones and a draw of the others.
IMPase cell inh: cell-permeable inhibitors of inositol monophosphatase (IMPase) | CHO-M1 cells, IP1 accumulation, HTRF TR-FRET ratio | inhibition (IP1 accumulation), % at 46.1 µM | 120,000 tested, under 10 active | AID 901; active = well fitted curve in the direction sought with a large enough effect in the signal ratio, not every such curve was filed as active; inconclusive = small, poorly fitted or top-dose-only effect, or a change in a side signal; inactive = no such curve, though single readings can be large or run the other way; the % refers to the signal ratio;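 note: cells stimulated with carbachol in lithium chloride buffer; plate controls were DMSO basal wells for no effect and reference inhibitor wells for full effect; higher means more IMPase inhibition seen as more IP1 and lower FRET ratio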
Target sequence (P97697 whole entry, looked up): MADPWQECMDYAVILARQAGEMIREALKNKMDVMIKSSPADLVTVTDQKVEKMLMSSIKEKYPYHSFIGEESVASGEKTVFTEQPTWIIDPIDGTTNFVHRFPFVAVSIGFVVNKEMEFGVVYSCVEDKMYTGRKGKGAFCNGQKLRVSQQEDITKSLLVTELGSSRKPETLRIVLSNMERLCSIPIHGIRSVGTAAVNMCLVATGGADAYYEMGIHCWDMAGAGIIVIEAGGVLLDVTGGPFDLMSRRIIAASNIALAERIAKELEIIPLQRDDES
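Measured: the HTRF emission ratio (665/620 nm) plus the 620 nm donor channel, each fitted to the Hill equation to give AC50. Cells were CHO-M1 given compounds up to 46 uM and a 30 min carbachol stimulation at 37C.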
HPGD inh: inhibitors of human 15-hydroxyprostaglandin dehydrogenase (HPGD); P15428; purified HPGD, NADH fluorescence kinetic, PGE2 substrate; Potency, µM, inactives show at the highest dose activity change, negative = inhibition, actives largely listed as inhibitors; 150,000 tested, 4.3% active; note: potency is the fitted concentration of half-maximal effect
Target sequence (P15428 whole entry, looked up): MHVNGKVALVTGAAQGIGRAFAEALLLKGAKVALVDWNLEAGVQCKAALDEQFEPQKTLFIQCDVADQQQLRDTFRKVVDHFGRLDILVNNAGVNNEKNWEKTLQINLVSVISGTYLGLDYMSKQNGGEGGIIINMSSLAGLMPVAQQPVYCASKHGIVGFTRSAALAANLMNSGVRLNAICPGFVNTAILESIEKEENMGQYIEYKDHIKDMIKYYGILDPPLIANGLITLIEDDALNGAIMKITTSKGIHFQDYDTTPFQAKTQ
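NADH formation kinetics: reaction with 30 uM PGE2 and 1 mM NAD+ (final), 20 nM enzyme, Tris-HCl pH 8 with Tween 20, after 15 min compound preincubation at room temperature. Fluorescence change, last versus first of five reads.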
ALDH1A1 block: inhibitors of human aldehyde dehydrogenase 1A1; Purified ALDH1A1, NADH fluorescence, propionaldehyde substrate; 220,000 tested, 7.3% active; Potency, µM (doses to about 75.3 µM), without a hit: top-dose activity, negative = inhibition, most hits filed as inhibitors; P00352; AID 1030;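 note: potency is the fitted concentration of half-maximal effect; plate controls were no enzyme wells and a reference inhibitor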
PNC assembly inh: perinucleolar compartment assembly inhibition | 140,000 tested, 3.1% active | activity change (PNC), negative = inhibition, % at 10 µM | PC3M PTB-GFP, PNC prevalence imaging, 16 h; stronger effect = lower value | AID 2417;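 active = readout at or below -70, meaning at least 70% loss of cells showing the perinucleolar compartment, a nuclear body marking cancer cells; inconclusive = readout between -30 and a set limit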;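 note: plate controls were DMSO wells for no effect and camptothecin positive control wells for full effect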
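Read-out is percentage of cells bearing a perinucleolar compartment, from automated 20x imaging of fixed, Hoechst-stained PC3M PTB-GFP cells. Cells were seeded 4 h, then exposed 16 h to compound (23 nl of library stock) in duplicate plates.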
IMPase Li cell: cell-permeable IMPase inhibitors with lithium potentiation. Potency, µM (titrated, usually from 59.4 µM), inactives show top-dose activity, negative = IMPase inhibition, most hits filed as inhibitors. CHO-M1 cells, IP1 TR-FRET (IP-One), carbachol + lithium. 210,000 tested, 0.35% active; active = well fitted inhibition curve with a large enough effect; inconclusive = small, poorly fitted or top-dose-only effect; inactive = no such curve, though single readings can be large or run the other way;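 note: IP1 builds up when IMPase is blocked and the TR-FRET signal falls; potency is the fitted concentration of half-maximal effect; plate controls were basal vehicle for no effect and high inhibitor control for full effect; nearly all actives have a fitted effect of over 50% in size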
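CHO cells stably expressing M1 receptor (2000/well, cultured 16–30 h) treated 30 min at 37C with compound plus low lithium. Cytosolic IP1 by TR-FRET (665/620 ratio and 620 channel) after 10 min lysis; AC50 by Hill fit.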
An asterisk follows results filed as active; u = inconclusive; x = not tested or not shown; [ ] = remark or other dose. Unless noted, calls come from the whole dose curve; as a rule, active = well fitted inhibition curve with a large enough effect (not every such curve was filed as active); inconclusive = small, poorly fitted or top-dose-only effect, or another doubt; inactive = no such curve, though single readings can be large or run the other way. Unless noted, % is set by controls: 0 for no effect and ±100 for the full control effect.

SMILES	IMPase cell inh	HPGD inh	ALDH1A1 block	PNC assembly inh	IMPase Li cell
COc1ccc(C(=O)NCC23C=CC(O2)C2C(=O)N(Cc4ccccc4)C(=O)C23)cc1 (configuration not stated)	14.7	-6.6%	7.94µM*	-19.6	2.0%[38.3 µM]
CC/C(=N/NC(=O)c1ccc(Br)cc1)c1ccc(OCCN2CCOCC2)cc1	x	-3.7%	u	1.3	-3.9%
Cc1cc(-c2nsc(=O)o2)c(S(C)(=O)=O)s1	-6.3	4.47µM*	2.82µM*	24.1	-16.4%[38.3 µM]
O=C(/C=C/c1ccccc1Cl)c1cccnc1	4.9	28.2µM*	14.1µM*	5.2	36.7%[38.3 µM]
COc1ccccc1CNc1ncncc1-c1ccccc1Cl	x	x	4.1%	x	16.6%
CN(C)CCCNc1ncnc2scc(-c3ccccc3)c12	x	x	17.8µM*	x	13.2%
C=C(C)C1CC=C(C)/C(=N/NC(=O)c2ccc(NC(=O)c3cccc(C)c3)cc2)C1 (configuration not stated)	4.4	-19.4%	-4.1%	27.4	16.2%[38.3 µM]
N/C(=N\OC(=O)c1ccco1)c1ccccc1	2.2	-29.3%	4.5%	-29.3	-5.7%
COCCCNC(=S)NNC(=S)Nc1ccc(F)cc1F	3.4	u	7.94µM*	-8.6	-2.7%[38.3 µM]
Cc1c(C(=O)N2CCOCC2)sc(NC(=O)c2ccc3c(c2)OCO3)c1C#N	0.0	u	-6.9%	-26.6	26.6%[38.3 µM]
CCOc1ccc(Br)cc1/C=N/O	13.9	11.2µM*	-1.2%	-19.2	-11.7%[38.3 µM]
O=C(CSc1nnnn1C1CCCCC1)NNC(=O)c1ccco1	x	x	4.74µM*	x	0.4%
O=C(NCc1ccccc1)C1CCC(CNc2c(N3CCCCC3)c(=O)c2=O)CC1 (configuration not stated)	x	20µM*	4.5%	30.6	-4.0%
OC[C@@H]1O[C@@H](n2cnc3c(N[C@@H]4C[C@@H]5CC[C@H]4C5)ncnc32)[C@@H](O)[C@H]1O	2.6	x	x	x	x
CCCn1c2ccccc2c2nnc(SCC(=O)Nc3cc(C)on3)nc21	-4.9	-9.9%	u	-18.3	12.9%[38.3 µM]
CCSc1nnc(NC(=O)c2cc(C)nc3ccccc23)s1	-3.7	28.2µM*	-8.0%	-17.0	-15.7%[38.3 µM]
Cc1ccc(C)c(NC(=O)CS(=O)(=O)c2cccc3nsnc23)c1	x	x	2.5%	x	3.3%
COc1ccccc1-c1nnc(SCC(=O)Nc2c(Cl)cccc2Cl)o1	u	-3.8%	22.4µM*	-26.6	18.4%[38.3 µM]
CC(=O)c1ccccc1NC(=O)Cn1c(=O)cnc2ccccc21	x	-14.1%	1.78µM*	u	1.8%
CCCCSc1nnc2n(-c3ccc(OC)cc3)c(=O)c3c4c(sc3n12)COC(C(C)C)C4 (configuration not stated)	-1.0	x	x	x	x
Clc1ccc(-c2nnc(-c3ccccc3)o2)c(Cl)c1	1.1	u	31.6µM*	40.4	-10.5%[38.3 µM]
CCC(CC)C(=O)NCc1ccccc1Cl	6.6	-15.6%	19.7%	7.0	-8.8%[38.3 µM]
CC(=O)c1c(C)[nH]c(C(=O)OCC(=O)Nc2ncc(Cl)c(C)c2Cl)c1C	-0.8	-6.5%	-8.3%	-100.0*	-12.3%[38.3 µM]
O=C(NCc1ccco1)/C(=C\c1ccco1)NC(=O)c1ccc(Br)o1	x	u	28.2µM*	13.4	-7.8%
CC(=O)N[C@H](Cc1c[nH]c2ccccc12)C(N)=O	x	-13.8%	-3.1%	x	-11.0%
SMILES	IMPase cell inh	HPGD inh	ALDH1A1 block	PNC assembly inh	IMPase Li cell
CC(C)(C)c1ccc(C(=O)C=[N+]=[N-])cc1	-4.8	-22.3%	6.31µM*	u	25.2%[38.3 µM]
CC[n+]1c(/C=C/Nc2ccccc2)oc2ccc(OC)cc21	x	x	7.1%	x	15.6%
Cc1ccc(N2C(=O)CN(Cc3sccc3C)C2=S)cc1C	8.9	3.16µM*	u	-25.8	7.4%
COc1ccc(S(=O)(=O)N(CC(=O)N2CCC(C)CC2)c2ccc(C)cc2)cc1	-1.8	x	x	x	x
O=C(Cn1nnc(-c2ccccc2)n1)N/N=C/c1cc([N+](=O)[O-])ccc1O	-5.3	14.1µM*	u	u	-6.9%
COc1cc(N=c2ssnc2Cl)cc(OC)c1	-6.4	0.631µM*	0.316µM*	u	45.9%[38.3 µM]
Brc1ccc(-c2ccc(/C=N/Nc3nc4ccccc4[nH]3)o2)cc1	-2.6	u	u	-25.1	2.5%
COc1ccc(C(=O)Oc2ccc(C(C)=O)cc2)c(OC)c1	12.0	-1.3%	6.8%	-83.0*	12.0%[38.3 µM]
CCOC(=O)c1ccc(N2C(=O)C=CC2=O)cc1	6.9	1.41µM*	0.0631µM*	u	55.6%[38.3 µM]
O=C(COC(=O)C1CC(O)CN1S(=O)(=O)c1ccc(Cl)cc1)c1ccccc1 (configuration not stated)	-7.7	-17.8%	u	-4.7	4.1%
Oc1ccccc1-c1nc(NCC2CCCO2)c2ccccc2n1 (configuration not stated)	6.2	-8.5%	u	16.4	24.2%[38.3 µM]
COc1ccccc1CCNCc1ccc(OC)c(OCc2ccccc2)c1	5.7	-8.5%	-12.4%	u	14.0%
Cc1cc(NC(=S)Nc2ccc(C)c(Cl)c2)n[nH]1	x	x	1.41µM*	x	9.6%
COC(=O)c1[nH]nc2c1C(=O)N(Cc1ccccc1)C2=O	12.1	10µM*	u	26.4	-9.0%[38.3 µM]
Cc1ccc(CN(C)C(=O)c2ccccc2Oc2ccccc2)o1	2.4	22.4µM*	10µM*	u	4.2%[38.3 µM]
O=C(NCc1cccs1)c1nc2c(nnn2Cc2ccccc2Cl)c(=O)[nH]1	x	6.31µM*	-1.0%	-18.7	0.9%
COc1ccc(CCNC(=O)CC2SC(=NCCc3ccccc3)NC2=O)cc1OC (configuration not stated)	x	-1.0%	14.1µM*	u	-1.4%
Oc1c(C(Nc2cccc(C(F)(F)F)c2)c2cccnc2)ccc2cccnc12 (configuration not stated)	x	-8.8%	20µM*	-8.2	10.5%
CCC(=O)N=c1sc2c(C)cc(C)cc2n1CC(=O)OC	7.5	u	u	25.5	12.6µM*
CCOc1ccc(/C=C2\SC(N3CCc4ccccc4C3)=NC2=O)cc1	x	22.4µM*	-10.2%	14.0	20.2%
Cc1n(CC(O)COC2CCCCC2)c2ccccc2[n+]1C (configuration not stated)	x	-3.6%	-7.5%	4.6	0.1%
CC1=C(C(=O)Nc2ccccc2C)C(c2cccs2)NC(=S)N1 (configuration not stated)	x	-13.8%	12.6µM*	u	-3.6%
O=C(CN1C(=O)S/C(=C/c2cc(Br)cs2)C1=O)N1CCOCC1	4.3	-7.5%	22.4µM*	48.5	18.0%
N#Cc1ccc(CN2CC[C@@]3(CCCN(C(=O)c4ccco4)C3)C2)cc1	x	-3.4%	14.1µM*	x	20.0%
COc1ccc(/C=C2\CCCC3C2=NN(C(=O)CSc2n[nH]c(N)n2)C3c2ccc(OC)cc2)cc1 (configuration not stated)	x	x	-13.8%	x	3.4%
Cc1ccc(Nc2nc3ccccc3c3nncn23)cc1C	3.0	x	x	x	x
CC(=O)N1CCC2(CC1)CN(c1ccccn1)C2	x	u	u	x	1.5%
COc1cc(-c2ccc(N=C=O)c(OC)c2)ccc1N=C=O	x	u	u	x	15.5%
N#CC1=C(N)C(C#N)(C#N)[C@H](c2ccncc2)[C@H]2CC3(CC=C12)OCCO3	11.5	x	u	-97.8*	x

Screening results deposited in PubChem by National Center for Advancing Translational Sciences (NCATS).
